Sampled rows, rich in hits. Any-hit rate of the full collection: about 1.5%.
GLD-1 RNA inh – GLD-1-TGE RNA interaction inhibition (C. elegans) | Q17339 | 320,000 tested, 0.44% active | purified GLD-1 + fluorescein TGE RNA, fluorescence polarization | inhibition, % at 5.96 µM | AID 2280;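 active means percent inhibition above a per-plate cutoff, the plate mean of test compounds plus 3 SD, cut at about 30% in these data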
MEX-5 binding – C. elegans MEX-5 TCR-2 RNA binding activity | Q9XUB2 | MEX-5/FITC-TCR2 RNA binding, fluorescence polarization; hits give low values | activity score (negative = inhibition of binding), % at 10 µM | 300,000 tested, 0.38% active | AID 1832;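 active means inhibition past about -25% in most replicates, and total fluorescence under double the plate's negative control median, limit read from the data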
Target sequence (Q9XUB2 whole entry, looked up): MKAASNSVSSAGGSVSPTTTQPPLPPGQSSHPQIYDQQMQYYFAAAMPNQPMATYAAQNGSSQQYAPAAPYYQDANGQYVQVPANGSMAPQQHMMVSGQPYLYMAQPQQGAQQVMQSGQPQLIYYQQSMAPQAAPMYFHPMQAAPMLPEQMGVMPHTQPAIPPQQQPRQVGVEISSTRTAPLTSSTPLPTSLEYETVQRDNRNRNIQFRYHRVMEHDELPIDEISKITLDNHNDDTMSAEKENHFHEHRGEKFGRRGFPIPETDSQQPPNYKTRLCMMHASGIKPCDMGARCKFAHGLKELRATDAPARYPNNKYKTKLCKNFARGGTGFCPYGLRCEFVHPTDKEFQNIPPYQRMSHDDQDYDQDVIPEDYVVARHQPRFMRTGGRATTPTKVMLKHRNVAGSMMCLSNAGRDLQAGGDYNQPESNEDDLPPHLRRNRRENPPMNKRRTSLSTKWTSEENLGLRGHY
MCL1 BIM primary – inhibitors of human MCL1 binding to BIM-BH3 peptide. inhibition, % at 10.9 µM. 320,000 tested, 0.68% active. GST-MCL1 / FITC-Bim-BH3 fluorescence polarization. Q07820;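 active means inhibition above the mean inhibition of all tested compounds plus 3 SD, set per campaign, cut at about 40% in these data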;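 further: higher means more loss of mP so more displacement of Bim peptide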
BCLXL inh – inhibitors of human Bcl-xL; Q07817; GST-Bcl-xL / FITC-Bim BH3 peptide fluorescence polarization; inhibition, % at 10.9 µM; 320,000 tested, 0.7% active; AID 2129;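 active means inhibition above the mean of all tested compounds plus 3 SD, cutoff set per campaign, cut at about 30% in these data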;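 further: inhibitors lower millipolarization by displacing the labeled peptide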
EBV gp42 block – EBV gp42 inhibition; inhibition, % (tested at 21.74 µM); 220,000 tested, 0.42% active; Fluorescence polarization binding assay, mP read-out; AID 1085; in the data active means inhibition above about 50%
E coli Lon inh – E. coli protease La inhibition; purified E. coli Lon protease, fluorescence polarization; inhibition, % at 7.94 µM; 360,000 tested, 0.42% active; in the data active means inhibition above about 13%, passing the limit was not always enough
A number is an active result.

CN1CCN(C(=O)c2ccc3c(c2)N(Cc2ccc(F)cc2)C(=O)c2ccccc2S3=O)CC1 (stereo not drawn) was read as GLD-1 RNA inh inactive, MEX-5 binding inactive, MCL1 BIM primary inactive, BCLXL inh inactive and E coli Lon inh inactive.
`Cc1ccc(/C=C2\Sc3ccccc3C2=O)s1` gave GLD-1 RNA inh inactive, MEX-5 binding inactive, MCL1 BIM primary inactive, BCLXL inh inactive, EBV gp42 block 94 and E coli Lon inh inactive.
`COc1ccc(N2CCN(Cc3oc(CO)cc(=O)c3O)CC2)cc1` gave GLD-1 RNA inh inactive, MEX-5 binding inactive, MCL1 BIM primary 42.1, BCLXL inh 53.5, EBV gp42 block inactive and E coli Lon inh inactive.
O=C(CCc1nc2ccccc2c(=O)[nH]1)Nc1ccc(F)c([N+](=O)[O-])c1 was read as GLD-1 RNA inh inactive, MEX-5 binding inactive, MCL1 BIM primary inactive, BCLXL inh 30, EBV gp42 block inactive and E coli Lon inh inactive.
`Cn1c(=O)c(C(=O)Nc2ccccc2S(N)(=O)=O)c(O)c2ccccc21` gave GLD-1 RNA inh inactive, MEX-5 binding inactive, MCL1 BIM primary inactive, BCLXL inh 34, EBV gp42 block inactive and E coli Lon inh inactive.
Screening CN(Cc1ccccc1)C(=O)C1CCN(S(=O)(=O)c2ccc3nc4c(c(C(=O)O)c3c2)CCCC4)CC1 returned GLD-1 RNA inh inactive, MEX-5 binding inactive, MCL1 BIM primary inactive, BCLXL inh inactive and E coli Lon inh inactive.
CC(C)OC(=O)C1=C2SCC(=O)N2C(N)=C(C#N)C1 was read as GLD-1 RNA inh inactive, MEX-5 binding inactive, MCL1 BIM primary inactive, BCLXL inh 36.6, EBV gp42 block inactive and E coli Lon inh inactive.
`O=C(c1ccco1)N1CCN(C(=O)c2cc(-c3ccccn3)nc3ccc(Cl)cc23)CC1` gave GLD-1 RNA inh inactive, MEX-5 binding inactive, MCL1 BIM primary inactive, BCLXL inh 40, EBV gp42 block inactive and E coli Lon inh inactive.
For Cc1cc(Br)cn2c(Cc3cccc(F)c3)c(-c3ccc(F)cc3)nc12 the results were E coli Lon inh inactive.
Screening COCC(C)N1C(=O)Cc2c1nc(N)c1c(N)nc(N3CCN(c4ccccc4F)CC3)c(C#N)c21 (stereo not drawn) returned GLD-1 RNA inh inactive, MEX-5 binding inactive, MCL1 BIM primary inactive, BCLXL inh inactive, EBV gp42 block inactive and E coli Lon inh inactive.
`CN1C(=O)/C(=C2\SC(=S)N(CCCCCC(=O)O)C2=O)c2ccccc21` gave GLD-1 RNA inh inactive, MEX-5 binding inactive, MCL1 BIM primary inactive, BCLXL inh inactive, EBV gp42 block 72.8 and E coli Lon inh inactive.
For C=CCn1c(Cc2nc3ccccc3[nH]2)n[nH]c1=S the results were GLD-1 RNA inh inactive, MEX-5 binding -51.1, MCL1 BIM primary inactive, BCLXL inh inactive, EBV gp42 block inactive and E coli Lon inh inactive.
For Cc1cc(NS(=O)(=O)c2ccc(NC(=O)c3cc4cc(Br)ccc4oc3=O)cc2)no1 the results were GLD-1 RNA inh inactive, MEX-5 binding inactive, MCL1 BIM primary inactive, BCLXL inh inactive, EBV gp42 block 101.2 and E coli Lon inh inactive.
`Oc1ccccc1C1Nc2cccc3cccc(c23)N1` gave GLD-1 RNA inh inactive, MEX-5 binding inactive, MCL1 BIM primary inactive, BCLXL inh inactive, EBV gp42 block inactive and E coli Lon inh inactive.
OCCCNC(=S)Nc1ccc2nc(-c3ccccn3)c(-c3ccccn3)nc2c1 was read as GLD-1 RNA inh inactive, MEX-5 binding inactive, MCL1 BIM primary 43.4, BCLXL inh 45.7, EBV gp42 block inactive and E coli Lon inh inactive.
Cc1ccc(OCC(=O)NNC(=O)Cc2ccc(S(=O)(=O)N3CCOCC3)s2)cc1 was read as GLD-1 RNA inh inactive, MEX-5 binding inactive, MCL1 BIM primary inactive, BCLXL inh inactive and E coli Lon inh inactive.
`O=[N+]([O-])c1cc([N+](=O)[O-])c2cc(-c3cccnc3)[nH]c2c1` gave GLD-1 RNA inh inactive, MEX-5 binding inactive, MCL1 BIM primary inactive, BCLXL inh 35.6 and E coli Lon inh inactive.
`N#C/C(=C(/O)c1cc2ccccc2o1)c1nc2ccccc2s1` gave GLD-1 RNA inh inactive, MEX-5 binding -32.6, MCL1 BIM primary inactive, BCLXL inh inactive, EBV gp42 block inactive and E coli Lon inh inactive.
COc1ccc(COC(=O)C2CCN(S(=O)(=O)c3ccc(C)cc3)CC2)cc1 was read as GLD-1 RNA inh inactive, MEX-5 binding inactive, MCL1 BIM primary inactive, BCLXL inh inactive and E coli Lon inh inactive.
Cc1nc(NC(=O)CSc2ccccc2N)sc1C was read as GLD-1 RNA inh inactive, MEX-5 binding inactive, MCL1 BIM primary inactive, BCLXL inh inactive and EBV gp42 block inactive.
`O=C1c2cc(F)ccc2-n2c1nc1ccccc1c2=O` gave GLD-1 RNA inh inactive, MEX-5 binding -33.2, MCL1 BIM primary inactive, BCLXL inh inactive and E coli Lon inh inactive.
For COc1ccc(-c2nc3c(C)cc(Br)cn3c2Cc2ccccc2)cc1OC the results were E coli Lon inh inactive.
COc1ccc(CNC(=O)C/C(C)=N/NC(=O)c2ccc(OC)cc2OC)cc1 was read as GLD-1 RNA inh inactive, MEX-5 binding inactive, MCL1 BIM primary inactive, BCLXL inh inactive and E coli Lon inh inactive.
For CC(=O)Oc1oc(-c2ccccc2)nc1C=Nc1ccc(N(C)C)cc1 the results were GLD-1 RNA inh inactive, MEX-5 binding -33, MCL1 BIM primary inactive, BCLXL inh inactive, EBV gp42 block inactive and E coli Lon inh inactive.
For CCN(CC)S(=O)(=O)c1cccc(C(=O)N/N=C2\CC(=O)CC(C)(C)C2)c1 the results were GLD-1 RNA inh 53, MEX-5 binding inactive, MCL1 BIM primary inactive, BCLXL inh inactive, EBV gp42 block inactive and E coli Lon inh inactive.
`COc1cc(/C=N/c2oc(-c3ccccc3)cc2C#N)ccc1O` gave GLD-1 RNA inh inactive, MEX-5 binding inconclusive, MCL1 BIM primary inactive, BCLXL inh inactive, EBV gp42 block 57 and E coli Lon inh inactive.
`Cc1ccccc1OCC(O)COc1ccccc1C` gave E coli Lon inh inactive.
CCn1c(SCc2ccccc2F)nnc1-c1ccncc1 was read as GLD-1 RNA inh inactive, MEX-5 binding inactive, MCL1 BIM primary inactive, BCLXL inh inactive and E coli Lon inh inactive.
For O=C1N(c2cccc(Cl)c2)C(c2ccccc2)N2CCCN12 (stereo not drawn) the results were GLD-1 RNA inh inactive, MEX-5 binding inactive, MCL1 BIM primary inactive, BCLXL inh inactive, EBV gp42 block inactive and E coli Lon inh inactive.
Screening CC1CCN(Cc2c(C(=O)N3CCc4ccccc4C3)nc3ccc(Cl)cn23)CC1 returned GLD-1 RNA inh inactive, MEX-5 binding inactive, MCL1 BIM primary inactive, BCLXL inh inactive and E coli Lon inh inactive.
Cn1c(NC(=O)c2ccccc2C(F)(F)F)cc(=O)n(C)c1=O was read as GLD-1 RNA inh 162.0, MEX-5 binding inactive, MCL1 BIM primary inactive, BCLXL inh inactive, EBV gp42 block inactive and E coli Lon inh inactive.

Screening results (PubChem BioAssay)
